Source: PubChem
Pf Dd2 inh: qHTS Primary assay for Inhibitors of Plasmodium falciparum Dd2 growth in vitro. P. falciparum Dd2 growth, SYBR Green, 72 h. Potency, µM (doses to about 28.9 µM), for the others: at the top dose activity, negative = inhibition, actives largely listed as inhibitors. 4.3% of 120,000 active. AID 1347417, 2020; active = well fitted inhibition curve with a large enough effect;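 also: plate controls were DMSO vehicle for no effect and reference drug for full effect; nearly all actives have a fitted effect of over 65% in size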
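Infected erythrocytes (Dd2, 0.3% parasitemia, 2.5% hematocrit final) are added to compound in RPMI-1640/Albumax II medium, grown 72 h at 37C in low oxygen, then lysed with saponin/Triton-X containing SYBR Green and read by fluorescence.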
* = called active by the depositor; i = inactive; ! = a repeat was not active; [ ] = remark or other dose. This excerpt belongs to a sample that is enriched for hits. Potency is read from the fitted curve at half-maximal effect.

SMILES	Pf Dd2 inh
COc1ccc(-c2nnc(SCC(=O)N3CCCCC3)o2)cc1	-22%
CCCNC(=O)O[C@@H]1CC[C@]2(C)C(CC[C@H]3OC(=O)C[C@H]32)[C@]1(C)CO (stereo partly specified)	-15%[44.1 µM]
COc1ccc(CCC(=O)N[C@@H]2CN(c3ccncn3)C[C@H]2CN(C)C)cc1	24%
Cc1ccc(CN2C(=O)[C@@H]3C[C@@H](O)CN3C3(CN(Cc4ccccc4Cl)C3)C2=O)o1	-23%[44.1 µM]
Cc1ccc(F)cc1CN1CCOc2cc([S+](=O)([O-])N(C)C)ccc2C1	-11%[44.1 µM]
CN(C)c1ccc(C(CNS(=O)(=O)c2ccc(Cl)cc2)N2CCOCC2)cc1 (stereo unspecified)	-23%
Cn1cnc([S+](=O)([O-])N2CC(COc3ccccc3)C3(CN(c4ccccc4)C3)C2)c1 (stereo unspecified)	-4%[44.1 µM]
O=C(O)C[C@@H]1CCN(C(=O)N2CCOCC2)C[C@@H]1CCN1CCN(c2cccc(C(F)(F)F)c2)CC1	19%
CN(C)c1nc(CNC(=O)c2cc(S(N)(=O)=O)ccc2F)cs1	-16%
CN(C)c1ccc(C(=O)NC[C@H]2C[C@@H]3CCN2C[C@@H]3CN2CCc3ccccc3C2)cc1	i
Cc1cn2nc(C(=O)N3CCC(NC(=O)c4cccc(C#N)c4)CC3)cc2c(=O)[nH]1	2.8µM*
CC1CCN(S(=O)(=O)c2ccc3c(c2)oc(=O)n3CC(=O)NCc2ccc(F)cc2)CC1	5.6µM*
COc1ccc(-c2cn3c(n2)N(C(=O)Cn2ccnc2)CCC3)cc1	6%
O=C1[C@H]2CN(Cc3ccc(OC(F)(F)F)cc3)C[C@H]2C(=O)N1Cc1ccc2c(c1)OCO2	-17%
CCOC(=O)c1c(NC(=O)CSc2cn(CCNC(=O)c3ccc(OCC)cc3)c3ccccc23)sc2c1CCCC2	i
OC1(CN2CCC(Oc3cccnc3)CC2)CNCCOC1 (stereo unspecified)	-11%
Cn1ccnc1C(=O)N1C[C@@H](Oc2cccnc2)C[C@H]1C(=O)N1CCCC1	-24%
Cc1ccc(C(=O)NCC2CCOCC2)cn1	32%
CC1=C[C@@H](CN2CCC(O)CC2)[C@H](C(C)C)C[C@H]1Cc1nnc(C)o1	-27%[44.1 µM]
COC1C(=O)N(C2CCN(C(=O)c3ccco3)CC2)C12CCOCC2 (stereo unspecified)	8%
O=C1CN(C(=O)c2ccc(S(=O)(=O)N3CCCC3)cc2)C(c2ccccc2)c2cc(F)ccc2N1 (stereo unspecified)	-3%
CC(C)(C)NC(=O)N1CCCC(c2nc(CCOCC3CC3)no2)C1 (stereo unspecified)	-19%
COc1ccc(CNC(=O)CSc2ncc3c(n2)-c2cc(Cl)ccc2N(Cc2ccccc2)S3(=O)=O)cc1	-29%
O=C(CCC1N=C2c3ccccc3N=C(SCc3cccc(Cl)c3)N2C1=O)N1CCN(c2ccccc2)CC1 (stereo unspecified)	11µM*
COc1ccc(C(=O)N2CCCCCNC(=O)[C@@H]3CCCC[C@@H]32)cc1	0%
SMILES	Pf Dd2 inh
Cc1ccc(NC(=O)Cn2c(=O)n(Cc3ccco3)c(=O)c3ccccc32)c(C)c1	-2%
CC(=O)Nc1cccc(-c2ncc3c(n2)OCCN(Cc2ccc(F)cc2F)C3=O)c1	13µM*
O=C(NCc1cc(F)ccc1F)C1Cn2cccc2C(=O)N1Cc1ccccc1 (stereo unspecified)	-12%
O=C(CC[C@@H]1CNC(=O)[C@@H]2C[C@H](NCc3ccccc3)CN12)NCc1ccc(F)cc1	12%[44.1 µM]
CCn1ccc(C(=O)N2C[C@@H](CO)[C@H](c3ccccn3)C2)n1	3%
O=C1N(CCc2ccccc2)CCOC12CCN(Cc1ccc(F)c(Cl)c1)CC2	-10%[44.1 µM]
CCc1ccccc1NC(=O)Cn1nnc(C(=O)NCc2ccccc2Cl)c1N	-6%
Cc1cc(CN2CCC3CC(=O)NCCC3C2)no1 (stereo unspecified)	23%[44.1 µM]
CCNC(=O)N1CCCC1C(=O)Nc1ccccc1-c1ccc(OC)cc1 (stereo unspecified)	6%
Cc1ccc(CN2CCCCCCN(C)C(=O)[C@@H]3CCC[C@@H]32)s1	6.3µM*
CN(Cc1ccc(F)cc1)c1ccc2ncc(Nc3ccc4c(c3)OCCO4)n2n1	5.6µM*
COc1cccc(S(=O)(=O)N2CCc3nnc([C@@H]4C[C@@H](O)CN4C)n3CC2)c1	5%
O=C(C1CCC1)N1CC(Oc2ccccc2-c2nc(-c3cnccn3)no2)C1	10µM*
Cc1cccc(Nc2nc(N)nc(CN3CC[C@@H](N)[C@H](O)C3)n2)c1	-1%
CCC(=O)C1=C(c2ccc(Cl)cc2)N(C(=O)CC)n2c(C)nnc2S1	2.8µM*
O=C(CNC(=O)c1ccccc1)NCc1nnc2ccc(-c3ccccc3)nn12	-20%
Cc1nn(-c2cccc(Br)c2)c(C)c1[C@@H]1C=C[C@@H](NC(=O)CCCC(=O)O)C1	-5%
CC(C)c1cc(C(=O)NCCc2nc(-c3cccnc3)no2)nc2ncnn12	4%
O=C(CCc1ncc(-c2ccccc2)o1)Nc1ccc2c(c1)C(=O)N1CCC[C@H]1C(=O)N2	-15%
COCCN1CC(CO)C2(CCN(Cc3cccc(Cl)c3)CC2)C1 (stereo unspecified)	10µM*
Cc1cc(=O)n(CC(=O)Nc2ccccc2F)c(-c2ccc(Cl)cc2)n1	-104%
CCNC(=O)N1CCC2(CC1)CC(N(C(=O)c1ccccc1)C1CC1)CCO2 (stereo unspecified)	15%
CC(=O)Nc1ccc2c(c1)S(=O)(=O)N=C(CC(C)C)N2CC(C)C	4µM*
O=C(NCc1ccccc1Cl)[C@@H]1CNC[C@H]1COc1cccnc1	-7%
CN1C(=O)CCC2(CNC(=O)Nc3ccc4c(c3)OCCO4)CCCC=C12 (stereo unspecified)	-24%
